High-throughput results from PubChem.
A selection: hits, their analogues and other compounds. The true share with any hit is near 12%.
L3MBTL1 inh = blocks human L3MBTL1. actives 0.66% (n = 230,000). AID 485360. AlphaScreen L3MBTL1–H3K9me1 peptide binding. Potency, µM (doses to about 57.1 µM), without a hit: at the top dose activity, negative = inhibition, hits mostly inhibitors. Q9Y468; note: % is set by controls: 0 for no effect and ±100 for the full control effect; nearly all actives have a fitted effect of over 60% in size
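L3MBTL1 50 nM + b-AHA-H3(1-15)K9me1 75 nM, 30 min RT; compound added, 30 min RT; streptavidin donor/Ni-chelate acceptor beads 10 ug/mL each final, 30 min RT dark; AlphaScreen read.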
HP1b chromo inh = HP1-beta chromodomain-methylated histone interaction inhibition; actives 0.56% (n = 390,000); AlphaScreen HP1-beta / biotin-H3K9me3 peptide binding; Potency, µM (doses to about 114 µM), without a hit: at the top dose activity change, negative = inhibition, hits mostly inhibitors; AID 540317; P83916; note: nearly all actives have a fitted effect of over 70% in size
Target sequence (P83916 whole entry, looked up): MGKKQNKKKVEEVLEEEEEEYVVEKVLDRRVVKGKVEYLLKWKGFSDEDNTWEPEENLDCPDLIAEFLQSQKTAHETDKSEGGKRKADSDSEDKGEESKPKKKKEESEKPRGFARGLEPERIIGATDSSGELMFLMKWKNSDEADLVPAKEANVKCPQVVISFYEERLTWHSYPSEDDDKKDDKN
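HP1-beta protein (50 nM final) preincubated 30 min at room temperature with biotinylated H3(1-18)K9me3 peptide (50 nM) in PBS pH 7.4, 0.01% Tween-20, then compound added for 30 min. AlphaScreen streptavidin donor/nickel chelate acceptor beads (10 ug/mL final), 30 min dark, luminescence read.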
BAZ2B block = BAZ2B (human) inhibition | Q9UIF8 | AlphaScreen BAZ2B-H3K14Ac peptide displacement | Potency, µM (series often up to 114 µM), without a hit: top-dose activity change, negative = inhibition, hits mostly inhibitors | actives 4.4% (n = 360,000); note: % is set by controls: 0 for no effect and ±100 for the full control effect; nearly all actives have a fitted effect of over 60% in size
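BAZ2B 50 nM plus b-H3(5-23)K14Ac 50 nM, PBS pH 7.4/0.01% Tween-20, 30 min RT; compound added (max 110 uM), 30 min RT; streptavidin donor/Ni-chelate acceptor beads 10 ug/mL final, 20 min dark; AlphaScreen read.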
Sfp PPTase inh = Sfp phosphopantetheinyl transferase inhibition; Potency, µM, inactives show largest response in the series, negative = inhibition, most hits filed as inhibitors; actives 3.5% (n = 310,000); Biochemical Sfp PPTase activity, qHTS; AID 1490; Q9F4F7;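 note: the enzyme is Sfp with the accession as filed and its product quenches rhodamine fluorescence; 0% = enzyme reaction without inhibitor and -100% = no enzyme wells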
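Reaction rates are the 30-min fluorescence difference (ex 525, em 598 nm) in wells containing 15 nM Sfp, 5 uM rhodamine-CoA and 12.5 uM BHQ-2-YbbR at pH 7.6 with 10 mM MgCl2.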
JMJD2A Tudor inh = JMJD2A Tudor domain (human) inhibition; O75164; AlphaScreen JMJD2A-Tudor / H3K4me3 peptide binding; Potency, µM (doses to about 114 µM), inactives show at the highest dose activity change, negative = inhibition, usual class: inhibitors; actives 4.4% (n = 390,000); AID 504339; note: % is set by controls: 0 for no effect and ±100 for the full control effect; nearly all actives have a fitted effect of over 50% in size
G9a inh = G9a (human) methyltransferase inhibition | Q96KQ7 | G9a H3K9 monomethylation, AlphaScreen, 2 h | Potency, µM (series often up to 102 µM), for inactives: at the top dose activity, negative = inhibition, hits mostly inhibitors | actives 8.8% (n = 350,000); note: % is set by controls: 0 for no effect and ±100 for the full control effect; nearly all actives have a fitted effect of over 75% in size
Target sequence (Q96KQ7 913-1193 limits assumed): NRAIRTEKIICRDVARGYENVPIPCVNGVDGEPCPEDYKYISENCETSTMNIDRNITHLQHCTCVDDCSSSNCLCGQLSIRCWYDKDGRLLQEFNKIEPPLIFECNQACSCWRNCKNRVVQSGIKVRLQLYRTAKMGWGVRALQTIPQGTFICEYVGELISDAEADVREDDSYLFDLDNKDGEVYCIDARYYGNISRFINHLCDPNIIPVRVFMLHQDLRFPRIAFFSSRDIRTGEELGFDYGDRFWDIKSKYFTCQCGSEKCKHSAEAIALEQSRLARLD
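G9a (20 nM) preincubated 15 min RT with compounds, then 500 nM biotinylated H3K9 peptide and 20 uM SAM added; 2 h RT reaction. Monomethyl-H3K9 product detected by AlphaScreen with anti-H3K9me1 antibody, streptavidin donor and anti-rabbit IgG acceptor beads.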
An asterisk follows results filed as active; ? = inconclusive; · = not tested or not shown; ! = not active in a repeat; [ ] = dose if it differs, or a comment. Calls come from the whole dose curve; as a rule, active = well fitted curve in the direction sought with a large enough effect; inconclusive = small, poorly fitted or top-dose-only effect, or another doubt; inactive = no such curve, though single readings can be large; an effect the other way counts as inactive or inconclusive. Potency is the fitted concentration of half-maximal effect.

SMILES	L3MBTL1 inh	HP1b chromo inh	BAZ2B block	Sfp PPTase inh	JMJD2A Tudor inh	G9a inh
Cc1nn(C(C)C(=O)NNC(=S)Nc2ccc(Cl)cc2)c(C)c1[N+](=O)[O-] (stereo unspecified)	·	3%	-5%	26%	-22%	8.9µM*
COc1ccccc1-c1cc(-c2ccc(C)cc2)nc(SCc2nnc(-c3ccccc3)o2)c1C#N	-11%	-26%	11%	?	-22%	11µM*
Cc1nc2ccccc2n1CCc1nc2c3ccccc3nc(=S)n2[nH]1	·	15%	-3%	50µM*	63µM*	14µM*
CCOC(=O)O[C@]1(C(=O)OCCl)CC[C@@H]2[C@H]3CCC4=CC(=O)C=C[C@]4(C)[C@@H]3[C@@H](O)C[C@@]21C	·	·	·	4%	·	18%[59 µM]
CSc1ccc(/C=N/NC(=O)c2cc(O)cc(O)c2)cc1	-7%	19%	-7%	-8%	-28%	6%[59 µM]
Cc1cc(=O)[nH]c2c1c(C)nn2-c1ccccc1	5%	10%	0%	2%	-9%	-11%[59 µM]
CN(CC(=O)NCCc1ccc(S(N)(=O)=O)cc1)Cc1ccc(Cl)cc1Cl	·	9%	8%	5%	-32%	15%
Cc1ccc(N2CCN(S(=O)(=O)c3c(C)noc3C)CC2C)cc1 (stereo unspecified)	·	21%	-19%	7%	-26%	0%
Cc1ccc(-c2nc3ccccn3c2Nc2ccc3c(c2)OCO3)cc1	·	?	18µM*	·	25µM*	10µM*
Cc1ccc(-c2nnc(SCC(=O)Nc3ccc(S(=O)(=O)N4CCCCCC4)cc3)o2)cc1	39%	22%	21%	-18%	-1%	22%
C[c-]1[c-](C)[c-](C)[c-](C)[c-]1C.[Fe].c1cc2nccc(N3CCCC3)[c-]2c1 (stereo unspecified)	·	18µM*!	40µM*	89µM*!	45µM*	?
COc1cccc(/C=C2\SC(=S)N(NS(=O)(=O)c3ccc(C)cc3)C2=O)c1OC	·	·	?	-8%	·	18%[0.501 µM]
Cc1c(Cl)cccc1Nc1n[nH]c(=S)s1	·	50µM*	·	·	11µM*	·
Cc1cc(C)n2c(Nc3ccccc3)c(-c3ccc(C)o3)nc2n1	·	6%	·	·	-33%	·
COc1ccc(N2CCN(C(=O)CSc3nnc4c(C)cc5cc(C)ccc5n34)CC2)cc1	-7%	-28%	?	4%	-19%	45µM*
O=C(NCc1cnc2ccccn12)C1CCC(=O)N(Cc2cccc(F)c2)C1 (stereo unspecified)	·	15%	-6%	12%	-7%	?
O=C(NCCC1=CCCCC1)C1CCN(S(=O)(=O)c2ccccc2C(F)(F)F)CC1	39%	14%	-19%	·	-3%	15%
NC1(C(=O)O)CC1	·	28%	·	56µM*	3.2µM*	7.1µM*!
Oc1ccc(-c2csc(Nc3cccc4ccccc34)n2)cc1O	25µM*	?	35µM*	50µM*	40µM*	13µM*
COc1ccc(NC(=O)CSc2nn3c(=O)c(C)nnc3s2)cc1	·	57%	-11%	8%	?	83%
O=C1C(Cl)=C(NCCN2CCOCC2)C(=O)c2ncccc21	·	·	·	-2%	·	·
CCCCc1ccc(-c2nc(NC(=O)C3C4CCC(O4)C3C(=O)O)sc2C)cc1 (stereo unspecified)	-1%	·	?	1%	·	50µM*
Cc1ccccc1NC(=O)C1C2CCC(O2)C1C(=O)O (stereo unspecified)	12%	12%	11%	19%	12%	-7%[59 µM]
COC(=O)C1=C(O)/C(=C\c2cc(C)n(-c3ccccc3F)c2C)N=C1C	·	12%	56µM*	4%	-12%	?
O=C(O)c1cccc2c1C(=O)c1ccc(-c3ccc(F)cc3OCc3ccccc3)cc1S2(=O)=O	?	-2%	79µM*	·	?	-13%[0.501 µM]
SMILES	L3MBTL1 inh	HP1b chromo inh	BAZ2B block	Sfp PPTase inh	JMJD2A Tudor inh	G9a inh
Cc1ccc2c(c1)[C@@H]1CN(C)CC[C@@H]1N2S(=O)(=O)c1ccc([N+](=O)[O-])cc1	-25%	-7%	?	-10%	?	?
Cc1cc(SCCC(=O)O)nc2c(C)cccc12	·	54%	-6%	11%	-15%	79µM*
CCN(CC)CCn1c(-c2ccccc2)nc2c(N3CCOCC3)nc(C)nc21	·	·	·	22%	·	·
C=CCc1cc(OC)ccc1OCCN1CC(C)OC(C)C1 (stereo unspecified)	-8%	?	28µM*	56µM*	5µM*	7.1µM*
CCCOc1ccc(C(=O)NC(=S)NCc2cccnc2)cc1	-5%	7%	?	-2%	-21%	45µM*
CCOC(=O)Cn1nnnc1CN(Cc1ccc(OC)cc1)Cc1cc2cc(CC)ccc2[nH]c1=O	-8%	-4%	-22%	18µM*	-26%	?
COc1ccccc1Cn1c(=S)[nH]c2cc(C(=O)NCCN(C)C)ccc2c1=O	·	15%	-14%	-7%	-19%	45µM*
CCCNC(=O)c1cnc2c(-c3ccc(OCC)c(OCC)c3)c(C)nn2c1-c1ccccc1	·	-3%	-19%	·	-23%	-2%[59 µM]
Cc1c(C)n(C)c2ccc(C(=O)N3CCN(c4ccccn4)CC3)cc12	·	-17%	?	-7%	?	?
COc1cccc(C(=O)NC(=S)Nc2ccc(Cl)cc2C(=O)O)c1	0%	?	-19%	50µM*	-13%	?
CCOCc1cnc(C)nc1NCC(=O)c1c(C)n(C)c2ccc(OC)cc12	-11%	13%	50µM*	6%	2%	14µM*
Cc1ccc2c(c1)c1c(n2CC(O)CN2CCCCC2C)CCCC1 (stereo unspecified)	·	-21%	?	3%	-10%[11.4 µM]	45µM*
CCOC(=O)c1ccc(Nc2ccc(-c3ccc(OC)c(OC)c3)nn2)cc1	2%	2%	·	20%	63µM*	?
